IMPase Li inh: cell-permeable IMPase inhibitors with lithium potentiation. AID 1457. CHO-M1 cells, IP1 TR-FRET (IP-One), carbachol + lithium. Potency, µM (top dose mostly 59.4 µM), for the others: top-dose activity, negative = IMPase inhibition, hits mostly inhibitors. 210,000 tested, 0.35% active; active = well fitted curve in the direction sought with a large enough effect; inconclusive = small, poorly fitted or top-dose-only effect, or another doubt; inactive = no such curve, though single readings can be large; an effect the other way counts as inactive or inconclusive;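 note: IP1 builds up when IMPase is blocked and the TR-FRET signal falls; plate controls were basal vehicle for no effect and high inhibitor control for full effect; nearly all actives have a fitted effect of over 50% in size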
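IP1 accumulation measured by competitive TR-FRET in lysed CHO-M1 cells after 30 min compound exposure at 37C, with a small lithium addition to potentiate weak responses. Hill-equation AC50 from ratio and donor-channel data.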
Lamin A splicing: modulators of lamin A splicing; 200,000 tested, 0.01% active; HeLa LMNA splicing GFP/RFP minigene ratio, 48 h; Potency, µM (top dose mostly 46.1 µM), for inactives: at the top dose ratio change, negative = inhibition, hits mostly inhibitors; active = well fitted inhibition curve with a large enough effect in the signal ratio, with a control signal flat, not every such curve was filed as active; inconclusive = small, poorly fitted or top-dose-only effect, or effect the other way, or a change in a side signal; the % refers to the signal ratio
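S3 HeLa cells stably expressing lamin A-EGFP splicing minigene plus DsRed2, 600 cells/well, 48 h compound exposure at 37C. Laser-scanning cytometry; analysed as GFP (500-530 nm)/RFP (575-640 nm) total intensity ratio; 0.5% DMSO vehicle.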
ALDH1A1 block: blocks purified human ALDH1A1 activity; P00352; Purified ALDH1A1, NADH fluorescence, propionaldehyde substrate; Potency, µM (series often up to 75.3 µM), for the others: top-dose activity, negative = inhibition, usual class: inhibitors; 220,000 tested, 7.3% active; AID 1030;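 note: plate controls were no enzyme wells and a reference inhibitor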
Target sequence (P00352 whole entry, looked up): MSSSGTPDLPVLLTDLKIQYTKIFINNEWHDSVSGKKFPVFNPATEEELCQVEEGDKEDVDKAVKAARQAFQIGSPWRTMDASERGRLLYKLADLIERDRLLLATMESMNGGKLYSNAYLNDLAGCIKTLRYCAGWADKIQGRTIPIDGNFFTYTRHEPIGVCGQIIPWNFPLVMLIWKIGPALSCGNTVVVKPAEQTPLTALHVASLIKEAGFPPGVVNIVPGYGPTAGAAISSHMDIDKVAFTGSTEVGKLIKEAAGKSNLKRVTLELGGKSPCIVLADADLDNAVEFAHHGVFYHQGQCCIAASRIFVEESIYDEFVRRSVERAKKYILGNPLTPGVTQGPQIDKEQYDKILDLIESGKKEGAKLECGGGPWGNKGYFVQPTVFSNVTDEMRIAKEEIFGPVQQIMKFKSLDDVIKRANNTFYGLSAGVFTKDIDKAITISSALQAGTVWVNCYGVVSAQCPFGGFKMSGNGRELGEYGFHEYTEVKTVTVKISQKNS
KinaseGlo FLuc: counter-screen: inhibitors of Kinase-Glo firefly luciferase | Q27757 | Kinase-Glo luciferase, ATP luminescence, 8 min | Potency, µM (titrated, usually from 38.3 µM), without a hit: at the top dose activity change, negative = inhibition, usual class: inhibitors | 200,000 tested, 0.28% active; active = well fitted curve in the direction sought with a large enough effect; inconclusive = small, poorly fitted or top-dose-only effect, or another doubt; inactive = no such curve, though single readings can be large; an effect the other way counts as inactive or inconclusive; note: nearly all actives have a fitted effect of over 60% in size
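Light output from Kinase-Glo luciferase with luciferin and 10 uM ATP in 50 mM imidazole pH 7.2, KCl, MgCl2, Tween 20, BSA; compound pin-delivered, 8-min ambient incubation, then luminescence read.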
HPGD block: inhibitors of human 15-hydroxyprostaglandin dehydrogenase (HPGD). purified HPGD, NADH fluorescence kinetic, PGE2 substrate. Potency, µM, for inactives: at the top dose activity change, negative = inhibition, actives largely listed as inhibitors. P15428. 150,000 tested, 4.3% active. AID 894
Target sequence (P15428 whole entry, looked up): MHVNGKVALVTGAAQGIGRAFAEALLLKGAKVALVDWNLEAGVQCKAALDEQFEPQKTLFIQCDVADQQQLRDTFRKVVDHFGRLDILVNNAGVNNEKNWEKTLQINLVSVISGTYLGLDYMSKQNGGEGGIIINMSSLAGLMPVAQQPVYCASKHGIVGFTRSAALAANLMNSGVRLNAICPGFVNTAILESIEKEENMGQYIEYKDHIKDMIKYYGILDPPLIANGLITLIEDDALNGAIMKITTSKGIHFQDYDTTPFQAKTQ
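20 nM HPGD preincubated 15 min at room temperature with compound in 50 mM Tris-HCl pH 8, 0.01% Tween 20. Started with 1 mM NAD+ and 30 uM prostaglandin E2; NADH fluorescence (360/450 nm) read 5 times over 30-s intervals, last minus first.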
* = called active by the depositor; ? = inconclusive; . = not tested or not shown; [ ] = remark or other dose. Compounds with a hit are over-represented: about 9% of the library has one in this group of screens. Unless noted, calls come from the whole dose curve; as a rule, active = well fitted inhibition curve with a large enough effect (not every such curve was filed as active); inconclusive = small, poorly fitted or top-dose-only effect, or another doubt; inactive = no such curve, though single readings can be large or run the other way. Unless noted, % is set by controls: 0 for no effect and ±100 for the full control effect; potency is the fitted concentration of half-maximal effect.

SMILES | IMPase Li inh | Lamin A splicing | ALDH1A1 block | KinaseGlo FLuc | HPGD block
O=C(NCc1ccccc1)C1CCC(CNc2c(N3CCCCC3)c(=O)c2=O)CC1 (stereo not drawn) | -4.0% | -6.4% | 4.5% | -2.4% | 20µM*
COc1cc(C(=O)NCc2nnc(SCC(=O)Nc3ccc4c(c3)OCO4)o2)cc(OC)c1OC | -1.9% | 18.5%[9.22 µM] | 1.9% | -0.1% | .
CCC(=O)N1CCN(c2ccc(NC(=O)c3cc4ccccc4o3)cc2Cl)CC1 | 19.1% | ? | -0.9% | -1.7% | -15.7%
CC1(C)CNC(=O)c2sc(NC(=O)c3ccccc3)nc2C1 | -3.5% | 1.5%[9.22 µM] | ? | -3.5% | .
COc1cc(-c2nc(S(=O)(=O)c3ccc(Br)cc3)c(N3CCOCC3)o2)cc(OC)c1OC | . | -5.3%[46 µM] | . | . | .
O=C1CC(N2CCC(c3nc4ccccc4[nH]3)CC2)C(=O)N1c1ccccc1F (stereo not drawn) | -8.7% | -11.4%[46 µM] | 10µM* | -0.7% | .
COc1ccc2c(c1-c1c3c(cc(Br)c1OC)CCCC3)CCCC2 | -5.3% | . | 1.2% | 0.1% | -9.9%
Cc1ccccc1N1CCN(c2ccc(NC(=O)C3CCCCC3C(=O)O)cc2)CC1 (stereo not drawn) | 3.5% | ? | ? | -4.4% | -3.4%
COC(=O)C1=C(COc2ccc(C=O)cc2OC)NC(=O)NC1c1cc(C)ccc1C (stereo not drawn) | -3.4% | -15.8% | 6.31µM* | -0.5% | -6.3%
Cc1ccccc1CN1CCN(Cc2ccccc2C(F)(F)F)CC1 | 30.7%[38.3 µM] | 1.2% | ? | 3.5% | 3.2%
COc1ccc(NC(=S)Nc2cccc(Cl)c2Cl)cc1OC | -2.6% | ? | ? | -1.3% | .
COc1ccc(CN2CCN(C(=O)c3cccs3)CC2)c(OC)c1OC | -1.0%[38.3 µM] | 0.3% | 17.8µM* | -5.8% | -11.3%
O=C(Cc1cccs1)N1CCCC(c2nc3c(nnn3Cc3ccc(F)cc3)c(=O)[nH]2)C1 (stereo not drawn) | 0.5%[38.3 µM] | 25.1% | 0.8% | -0.1% | 28.2µM*
Cc1cc(SCC(=O)N2CCCC2)nc2ccccc12 | -28.2%[38.3 µM] | ? | -27.4% | 11.5% | 12.6µM*
CC1=C(C(=O)Nc2cccnc2)C(c2ccccn2)n2nnnc2N1 (stereo not drawn) | -0.3%[38.3 µM] | -7.2% | 14.1µM* | -2.1% | -16.8%
N/C(=N\OC(=O)c1ccc(Cl)cc1Cl)c1ccccn1 | 6.2% | 8.0%[46 µM] | -1.9% | 11.2µM* | .
c1ccc(OCc2nnc3sc(-c4cccs4)nn23)cc1 | -1.4%[38.3 µM] | -2.3% | 3.55µM* | 2.4% | 8.91µM*
Nc1nnc(Cc2ccccc2)s1 | -10.9%[38.3 µM] | 22.8% | 11.2µM* | 4.5% | -9.1%
Cc1cccnc1NC(=S)Nc1ccc(Cl)c(Cl)c1 | 1.6% | . | -12.6% | -5.1% | .
Cc1cnc(CNc2ncncc2-c2c(C)noc2C)cn1 | 8.0% | ? | -2.7% | . | .
C[C@@]1(C(NS(=O)(=O)c2cccc3cccnc23)c2ccc(-c3ccccc3)cc2)C[C@H]1C1CCCCC1 (stereo partly drawn) | 7.9% | . | -3.1% | -5.1% | -6.1%
CCOC(=O)Cc1csc(NC(=O)CSc2nc(-c3ccccc3)c(C#N)c(=O)[nH]2)n1 | -25.8% | . | ? | 1.6% | .
CCn1c2ccccc2c2cc(NC(=O)c3cc(C)on3)ccc21 | -3.0% | . | 5.3% | 0.5% | .
O=C(CN1CCOCC1)Nc1ccc(Oc2ccc(NC(=O)CN3CCOCC3)cc2)cc1 | -9.8%[38.3 µM] | 10.0% | 17.8µM* | 1.5% | ?
N#CC1=C(Nc2ccccc2)SC=C(c2ccc(Cl)c(Cl)c2)N=C1N1CCOCC1 | 12.0%[38.3 µM] | 12.7%[0.0737 µM] | ? | -2.8% | -6.8%
SMILES | IMPase Li inh | Lamin A splicing | ALDH1A1 block | KinaseGlo FLuc | HPGD block
COc1ccc(Nc2oc(COc3ccc(Cl)cc3)nc2C#N)cc1 | 35.3%[38.3 µM] | 0.0% | -6.4% | -0.9% | 28.2µM*
Cc1ccccc1C(=O)N1CCN(c2ccc([N+](=O)[O-])c(N3CCOCC3)c2)CC1 | -7.5%[38.3 µM] | 3.4% | ? | -1.2% | -2.9%
C[C@H]1[C@H](C)CC[C@]2(C(=O)O)CC[C@]3(C)C(=CC[C@H]4[C@]3(C)C[C@@H](O)C3[C@](C)(CO)[C@H](O)[C@@H](O)C[C@]34C)[C@H]12 (stereo partly drawn) | -0.9% | . | -10.2%[13.5 µM] | -6.2%[7.66 µM] | -2.8%
O=C(CSCCSCC(=O)c1ccco1)c1ccco1 | 9.5%[38.3 µM] | 9.7% | 22.4µM* | -2.5% | ?
O=C(O)/C=C\C(=O)Nc1ccc(Oc2ccccc2)cc1 | -3.6%[38.3 µM] | 7.0% | 11.2µM* | -3.4% | -17.9%
CCOC(=O)CNC(=O)C1c2ccccc2C(=O)N(c2ccc(OC)cc2)C1c1ccc(OC)cc1 (stereo not drawn) | 40.9%[38.3 µM] | 10.1% | 28.2µM* | -0.4% | -15.4%
Cc1cc(CNCc2c(C(=O)N3CCCCCCC3)nc3ccc(Cl)cn23)nn1C | 14.6% | 11.3%[46 µM] | 15.8µM* | -0.8% | .
C=C(C)[C@]12C[C@@H](C)[C@@]34OC(Cc5ccccc5)(O[C@@H]1[C@@H]3C=C(COC(=O)Cc1cc(OC)c(O)cc1I)C[C@]1(O)C(=O)C(C)=C[C@@H]41)O2 | 3.2% | . | -4.4% | 1.3%[39.9 µM] | -11.4%
CCOC(=O)CC1=NN(c2ccccc2)C(=O)C1 | -1.5% | ? | 3.4% | 1.4% | .
Cc1cc(C)nc(NC(=O)Cc2ccc(Br)cc2)n1 | 11.3% | . | 2.4% | -2.5% | .
CCOc1ccc(N2CC(NC(=O)c3ccc(S(=O)(=O)N4CCCC4)cc3)CC2=O)cc1 (stereo not drawn) | . | 9.3%[46 µM] | . | . | .
CCN1C(=O)C=CC1=O | -7.0% | ? | ? | -3.0% | -10.6%
CCn1cc(C(=O)NCC2CCCO2)c(=O)c2cc(S(=O)(=O)N3CCC(C)CC3)ccc21 (stereo not drawn) | -2.1%[38.3 µM] | -2.6% | -1.6% | 0.7% | -5.9%
CCSC1=C(C#N)C(c2ccc(OC)c(OC)c2)CC(=O)N1 (stereo not drawn) | 25.8%[38.3 µM] | -4.0% | -6.8% | -2.1% | 1.5%
Cc1c(Cl)c([N+](=O)[O-])nn1CCCC(=O)Nc1sc2c(c1C#N)CCC2 | -0.8% | -12.6% | 12.6µM* | 1.4% | ?
Clc1ccccc1Cn1nnc2c(N3CCOCC3)nc(C3CC3)nc21 | 1.1%[38.3 µM] | 1.1% | 20µM* | 0.2% | -14.0%
COc1cc(/C=C(\NC(C)=O)C(=O)NC(C)(C)CC(C)(C)C)ccc1OC(C)=O | -2.6% | -11.3% | 5.0% | -4.5% | -7.7%
Cc1ccc(C)c(-n2cc(CN3CCCN(C=O)CC3)c(-c3ccccc3)n2)c1 | 3.4% | . | -3.1% | 1.1% | .
COc1ccc(C2/C(=C(/O)c3ccc4c(c3)CC(C)O4)C(=O)C(=O)N2CCN2CCOCC2)cc1 (stereo not drawn) | -13.5%[38.3 µM] | 8.2% | -8.2% | -2.1% | -10.9%
COc1ccc(-c2cc(=O)oc3cc(OCC(=O)c4cccc([N+](=O)[O-])c4)ccc23)cc1 | -2.0% | ? | -0.7% | -0.5% | 2.82µM*
COc1ccc(NC(=O)c2c(NC(=O)CNCc3ccco3)sc3c2CCC3)cc1 | 15.7%[38.3 µM] | ? | ? | 4.1% | -17.0%
CCCCC(=O)Nc1cccc(-c2nn3c(C)nnc3s2)c1 | 9.0%[38.3 µM] | -12.5% | 2.3% | 1.4% | 15.8µM*

Compound activity: PubChem, National Center for Advancing Translational Sciences (NCATS)
